# Records with an inconclusive call do not appear. Active and inactive are the calls of the source. How the source made its calls: active means hit-call score of the fitted dose curve at least 0.9, where 1 is the maximum; inconclusive means response in the unintended direction; inactive means score below 0.9.
# Columns and labels:
# [1] = target: Estrogen receptor (Homo sapiens) (UniProt P03372); assay: OT_ER_ERaERa_0480: Odyssey Thera (OT) 8-hour HEK293T Protein-Complementation Assay for Estrogen Receptor-alpha/-alpha Homodimer (AID 2283351);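 further: rise in fluorescence from reassembled reporter fragments on ERα LBD homodimer in nucleus or whole cell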
# Procedure, shortened: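 Measures ERα LBD (aa 310-547) homodimer complementation in stably transfected HEK293T at 8 h post-dose, with fluorescence intensity quantified on a laser scanning cytometer relative to DMSO controls.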
# [2] = target: T1, Estrogen receptor (Homo sapiens) + Estrogen receptor beta (Homo sapiens) (UniProt P03372+Q92731); assay: OT_ER_ERaERb_1440: Odyssey Thera (OT) 24-hour HEK293T Protein-Complementation Assay for Estrogen Receptor-alpha/-beta Homodimer (AID 2283356);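 further: heteromer of ER alpha and ER beta binding domains; hits raise reporter fluorescence and both agonists and antagonists give an increase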
# Procedure, shortened: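 Readout: mean fluorescence intensity in nucleus (agonists) or nucleus plus cytoplasm (antagonists), read by laser scanning cytometer after 24 h compound exposure of HEK293T cells carrying ERα/ERβ LBD fragment-complementation constructs; DMSO baseline.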
# [3] = target: Estrogen receptor beta (Homo sapiens) (UniProt Q92731); assay: OT_ER_ERbERb_0480: Odyssey Thera (OT) 8-hour HEK293T Protein-Complementation Assay for Estrogen Receptor-beta/-beta Homodimer (AID 2283357);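 further: active means signal gain over DMSO baseline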
# Procedure, shortened: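 ER-beta LBD homodimer PCA stably expressed in HEK293T; 8 h compound exposure, then formaldehyde fixation and Draq5 staining. Gain in nuclear/cytoplasmic fluorescence intensity versus DMSO vehicle, read on laser scanning cytometer.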
# [4] = target: T1, Estrogen receptor (Homo sapiens) + Estrogen receptor beta (Homo sapiens); assay: OT_ER_ERaERb_0480: Odyssey Thera (OT) 8-hour HEK293T Protein-Complementation Assay for Estrogen Receptor-alpha/-beta Heterodimer (AID 2283352)
# Procedure, shortened: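 Fluorescence intensity readout from a protein-fragment complementation reporter in HEK293T; ER-alpha/ER-beta LBD heterodimer. Dosing 8 h. Gain-of-signal fit relative to DMSO negative control; laser scanning cytometry of whole-well cell population.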
# [5] = target: Nuclear receptor subfamily 1 group I member 2 (Homo sapiens) (UniProt O75469); assay: NVS_NR_hPXR: NovaScreen (NVS) Nuclear Receptor Binding Assay for human Pregnane X Receptor (PXR) (AID 2283365);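 further: a drop in FRET signal versus DMSO baseline means the compound binds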
# Procedure, shortened: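 TR-FRET signal read at 2 h in a cell-free human PXR binding format. DMSO served as negative control and baseline; activity scored as signal loss. Single-concentration duplicate screen (25 uM), then concentration-response follow-up.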
# [6] = target: guinea pig Sigma Receptor, Non-selective Binding, SIGMAR1 (gene 100135589) (UniProt Q60492); assay: NVS_OR_gSIGMA_NonSelective: NovaScreen (NVS) Nuclear Receptor Binding Assay for guinea pig Sigma Receptor, Non-selective Binding (AID 2283367)
# Procedure, shortened: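 Guinea pig brain membrane sigma sites were labelled with a radioligand, and bound radioactivity was counted after filtration 1 h post-dose. Compounds were screened at 25 uM in duplicate, then retested as concentration series when active.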
# [7] = target: human Peroxisome Proliferator-activated Receptor alpha (PPARa), PPARA (gene 5465) (UniProt Q07869); assay: NVS_NR_hPPARa: NovaScreen (NVS) Nuclear Receptor Binding Assay for human Peroxisome Proliferator-activated Receptor alpha (PPARa) (AID 2283359);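 further: activity means loss of TR-FRET signal versus DMSO baseline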
# Procedure, shortened: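 Loss of TR-FRET binding signal relative to DMSO was measured 1 h after chemical addition to extracted receptor protein. Chemicals were first tested in duplicate at 25 uM, and actives were followed up in concentration series.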
# [8] = target: human Thyroid Receptor Alpha (TRa), THRA (gene 7067) (UniProt P10827); assay: NVS_NR_hTRa_Antagonist: NovaScreen (NVS) Nuclear Receptor Binding Assay for human Thyroid Receptor Alpha Antagonism (TRa) (AID 2283362);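 further: activity is loss of signal relative to DMSO baseline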
# Procedure, shortened: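 AlphaLISA chemiluminescent immunoassay readout, taken 1 h post-dosing in a cell-free system with extracted protein. Activity was scored as signal loss against DMSO negative control, from duplicate single-concentration (25 uM) testing followed by concentration-response follow-up.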
# [9] = target: Androgen Receptor/SRC-1 Co-activator, AR (gene 367) (UniProt P10275); assay: OT_AR_ARSRC1_0960: Odyssey Thera (OT) 16-hour HEK293T Protein-Complementation Assay for Androgen Receptor/SRC-1 Co-activator (AID 2283353);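 further: actives raise the signal above DMSO so potency reflects increased AR and SRC-1 complex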
# Procedure, shortened: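 Sixteen-hour cell assay: Venus halves fused to AR and SRC-1 in HEK293T report binding. Images at 488/635 nm give an N/C ratio in the 488 nm channel over ≥400 cells, analysed as signal increase over DMSO.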
# [10] = target: Androgen Receptor/SRC-1 Co-activator, AR (gene 367) (UniProt P10275); assay: OT_AR_ARSRC1_0480: Odyssey Thera (OT) 8-hour HEK293T Protein-Complementation Assay for Androgen Receptor/SRC-1 Co-activator (AID 2283354);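 further: hits raise the complementation signal above DMSO so AC50 marks enhancers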
# Procedure, shortened: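 Reconstituted split-Venus YFP signal from AR–SRC-1 interaction, read by imaging 8 h post-dose in stable HEK293T lines. The 488 nm nucleus-to-cytoplasm ratio (≥400 cells/image) was fitted upward against DMSO.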
# [11] = target: Glucocorticoid receptor (Homo sapiens) (UniProt P04150); assay: NVS_NR_hGR: NovaScreen (NVS) Nuclear Receptor Binding Assay for human Glucocorticoid Receptor (GR) (AID 2283363);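 on AC50: activity is loss of specific radioligand binding signal relative to DMSO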
# Procedure, shortened: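 Compounds first tested in duplicate at 25 uM, actives followed up in concentration series. Binding to extracted GR protein measured as competitive radioligand displacement, filter scintillation read 16 h post-dosing, normalised to DMSO.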
# [12] = target: human Adenosine Transporter (Adot), SLC29A1 (gene 2030) (UniProt Q99808); assay: NVS_TR_hAdoT: NovaScreen (NVS) Transporter Assay for human Adenosine Transporter (Adot) (AID 2283368)
# Procedure, shortened: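 Binding displacement on U937 extracted protein, read 1 h post-dose by filtration and scintillation counting. Primary duplicate test at 25 uM, then singleton concentration series with 50 uM top; DMSO baseline.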
# [13] = target: human Serotonin Transporter (SERT), SLC6A4 (gene 6532) (UniProt P31645); assay: NVS_TR_hSERT: NovaScreen (NVS) Transporter Assay for human Serotonin Transporter (SERT) (AID 2283372)
# Procedure, shortened: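 Human platelet membrane preparation; displacement of radioligand from serotonin transporter measured after 1 h by filtration and scintillation counting. Single 25 uM duplicate screen, then concentration series for actives, with DMSO as negative baseline.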
# [14] = target: Retinoic acid receptor alpha (Homo sapiens) (UniProt P10276); assay: NVS_NR_hRAR_Antagonist: NovaScreen (NVS) Nuclear Receptor Binding Assay for human Retinoic Acid Alpha Receptor Antagonism (RAR) (AID 2283358)
# Procedure, shortened: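 RARalpha antagonism was read by TR-FRET as loss of binding signal versus DMSO, 2 h after chemical addition, in a biochemical format. Single-concentration duplicates (25 uM) were run first, and actives were retested in concentration series.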
# [15] = system: guinea pig Dopamine Transporter (DAT), gene 100714898; assay: NVS_TR_gDAT: NovaScreen (NVS) Transporter Assay for guinea pig Dopamine Transporter (DAT) (AID 2283369);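 further: active compounds lower bound radioligand signal relative to DMSO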
# Procedure, shortened: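 Cell-free striatal membrane prep (guinea pig), 2 h exposure, filtration + scintillation readout of radioligand binding. Single-point 25 uM duplicate; actives rerun singleton, top conc 50 uM.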
# Sequence of Estrogen receptor beta (Homo sapiens) (Q92731 whole entry, looked up, the tested form may be a part): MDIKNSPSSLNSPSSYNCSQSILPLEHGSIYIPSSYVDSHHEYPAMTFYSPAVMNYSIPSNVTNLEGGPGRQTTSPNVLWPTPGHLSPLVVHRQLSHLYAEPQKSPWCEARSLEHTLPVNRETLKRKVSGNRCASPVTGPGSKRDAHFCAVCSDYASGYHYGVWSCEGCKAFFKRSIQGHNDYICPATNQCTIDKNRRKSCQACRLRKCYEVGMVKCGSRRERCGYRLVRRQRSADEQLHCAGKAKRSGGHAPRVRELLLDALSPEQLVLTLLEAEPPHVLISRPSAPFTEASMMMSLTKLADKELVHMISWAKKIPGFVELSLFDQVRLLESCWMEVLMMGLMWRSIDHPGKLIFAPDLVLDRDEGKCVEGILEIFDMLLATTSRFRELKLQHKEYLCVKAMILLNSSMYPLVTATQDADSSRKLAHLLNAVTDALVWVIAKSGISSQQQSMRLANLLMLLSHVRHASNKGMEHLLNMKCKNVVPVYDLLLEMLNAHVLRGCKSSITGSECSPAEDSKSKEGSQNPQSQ
# Sequence of human Adenosine Transporter (Adot), SLC29A1 (gene 2030) (Q99808 whole entry, looked up): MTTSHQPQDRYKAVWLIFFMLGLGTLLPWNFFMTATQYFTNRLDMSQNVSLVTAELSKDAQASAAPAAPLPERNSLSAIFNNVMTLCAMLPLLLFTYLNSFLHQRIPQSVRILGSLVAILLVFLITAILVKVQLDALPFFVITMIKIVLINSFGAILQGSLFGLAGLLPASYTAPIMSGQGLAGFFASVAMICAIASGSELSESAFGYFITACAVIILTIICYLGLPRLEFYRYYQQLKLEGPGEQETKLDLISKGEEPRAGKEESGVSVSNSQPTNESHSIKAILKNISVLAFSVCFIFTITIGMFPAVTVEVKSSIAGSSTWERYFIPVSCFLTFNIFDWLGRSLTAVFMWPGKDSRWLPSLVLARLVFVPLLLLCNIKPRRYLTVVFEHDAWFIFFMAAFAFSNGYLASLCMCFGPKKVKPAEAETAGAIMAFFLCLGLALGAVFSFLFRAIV
# Sequence of Nuclear receptor subfamily 1 group I member 2 (Homo sapiens) (O75469 whole entry, looked up): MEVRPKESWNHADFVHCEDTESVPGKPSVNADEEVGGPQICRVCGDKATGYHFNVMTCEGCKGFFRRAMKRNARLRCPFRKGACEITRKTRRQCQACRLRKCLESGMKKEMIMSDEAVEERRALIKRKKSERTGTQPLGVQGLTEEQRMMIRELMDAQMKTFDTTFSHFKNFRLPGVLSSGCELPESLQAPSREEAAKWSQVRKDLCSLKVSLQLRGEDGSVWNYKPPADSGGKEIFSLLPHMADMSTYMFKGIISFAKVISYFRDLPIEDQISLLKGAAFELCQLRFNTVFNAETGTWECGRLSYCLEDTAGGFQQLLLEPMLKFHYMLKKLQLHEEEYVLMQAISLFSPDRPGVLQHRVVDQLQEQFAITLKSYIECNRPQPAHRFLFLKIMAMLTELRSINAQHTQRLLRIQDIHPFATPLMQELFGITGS
# Sequence of Glucocorticoid receptor (Homo sapiens) (P04150 whole entry, looked up): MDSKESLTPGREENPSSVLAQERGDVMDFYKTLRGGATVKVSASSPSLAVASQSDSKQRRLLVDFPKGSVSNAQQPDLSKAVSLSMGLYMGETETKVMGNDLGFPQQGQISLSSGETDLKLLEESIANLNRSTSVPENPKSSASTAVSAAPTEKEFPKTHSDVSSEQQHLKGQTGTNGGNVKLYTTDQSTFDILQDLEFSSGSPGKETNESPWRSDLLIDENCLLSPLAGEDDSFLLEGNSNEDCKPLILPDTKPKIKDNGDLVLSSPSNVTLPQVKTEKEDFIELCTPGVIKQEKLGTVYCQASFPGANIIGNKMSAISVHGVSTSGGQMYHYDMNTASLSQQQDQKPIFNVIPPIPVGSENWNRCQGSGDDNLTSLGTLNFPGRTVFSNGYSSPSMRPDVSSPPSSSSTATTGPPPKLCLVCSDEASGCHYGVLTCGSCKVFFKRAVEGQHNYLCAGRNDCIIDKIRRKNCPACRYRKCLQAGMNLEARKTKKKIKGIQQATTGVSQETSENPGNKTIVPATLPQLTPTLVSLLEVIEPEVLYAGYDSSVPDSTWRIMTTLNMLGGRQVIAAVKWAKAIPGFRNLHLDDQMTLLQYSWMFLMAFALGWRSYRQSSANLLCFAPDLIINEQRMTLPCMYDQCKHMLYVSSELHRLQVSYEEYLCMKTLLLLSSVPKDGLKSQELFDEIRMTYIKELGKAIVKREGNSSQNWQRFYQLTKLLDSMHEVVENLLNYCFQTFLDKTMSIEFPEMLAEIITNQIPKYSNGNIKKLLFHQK
# Sequence of Androgen Receptor/SRC-1 Co-activator, AR (gene 367) (P10275 whole entry, looked up, the tested form may be a part): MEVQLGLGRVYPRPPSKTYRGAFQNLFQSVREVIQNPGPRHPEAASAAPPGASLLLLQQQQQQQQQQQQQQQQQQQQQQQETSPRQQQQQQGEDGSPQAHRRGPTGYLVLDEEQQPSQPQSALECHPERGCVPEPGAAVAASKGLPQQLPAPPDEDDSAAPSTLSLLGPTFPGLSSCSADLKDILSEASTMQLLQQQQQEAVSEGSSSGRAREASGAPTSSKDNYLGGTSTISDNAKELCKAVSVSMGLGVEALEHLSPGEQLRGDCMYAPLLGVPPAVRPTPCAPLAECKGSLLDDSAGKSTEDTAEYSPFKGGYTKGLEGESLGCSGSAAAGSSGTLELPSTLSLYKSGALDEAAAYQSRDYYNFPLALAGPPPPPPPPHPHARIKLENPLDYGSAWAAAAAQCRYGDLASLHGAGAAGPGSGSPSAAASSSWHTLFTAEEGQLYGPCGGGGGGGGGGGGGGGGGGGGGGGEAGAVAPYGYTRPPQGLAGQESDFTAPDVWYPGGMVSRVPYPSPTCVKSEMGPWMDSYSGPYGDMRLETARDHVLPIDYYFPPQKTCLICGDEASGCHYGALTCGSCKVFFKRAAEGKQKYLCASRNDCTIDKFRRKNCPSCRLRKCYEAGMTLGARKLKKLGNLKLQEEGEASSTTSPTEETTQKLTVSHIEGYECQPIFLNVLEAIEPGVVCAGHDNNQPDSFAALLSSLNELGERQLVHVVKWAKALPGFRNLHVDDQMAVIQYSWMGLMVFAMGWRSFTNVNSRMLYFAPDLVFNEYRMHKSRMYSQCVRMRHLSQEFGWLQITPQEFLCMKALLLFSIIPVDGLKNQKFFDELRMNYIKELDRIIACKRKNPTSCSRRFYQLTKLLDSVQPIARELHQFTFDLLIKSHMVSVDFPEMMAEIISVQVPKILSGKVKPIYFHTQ
# Sequence of Estrogen receptor (Homo sapiens) (P03372 whole entry, looked up, the tested form may be a part): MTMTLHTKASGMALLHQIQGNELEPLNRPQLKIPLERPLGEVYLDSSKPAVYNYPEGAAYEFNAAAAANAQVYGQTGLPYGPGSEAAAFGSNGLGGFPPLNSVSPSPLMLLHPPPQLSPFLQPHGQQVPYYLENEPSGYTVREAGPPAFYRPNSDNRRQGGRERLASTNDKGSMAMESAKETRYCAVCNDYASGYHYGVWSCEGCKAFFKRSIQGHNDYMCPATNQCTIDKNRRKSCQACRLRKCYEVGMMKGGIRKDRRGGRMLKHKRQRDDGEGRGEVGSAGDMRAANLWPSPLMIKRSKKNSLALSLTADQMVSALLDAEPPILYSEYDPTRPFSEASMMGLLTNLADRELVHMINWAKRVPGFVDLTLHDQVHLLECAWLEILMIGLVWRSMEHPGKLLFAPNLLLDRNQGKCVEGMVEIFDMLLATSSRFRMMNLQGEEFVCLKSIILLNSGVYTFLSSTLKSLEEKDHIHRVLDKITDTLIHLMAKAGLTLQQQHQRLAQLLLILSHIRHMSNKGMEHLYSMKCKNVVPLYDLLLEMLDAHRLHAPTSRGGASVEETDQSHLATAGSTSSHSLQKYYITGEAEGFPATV
# T1 sequence (P03372 whole entry, looked up, the tested form may be a part): as above
# T1 sequence (Q92731 whole entry, looked up, the tested form may be a part): as the sequence (Q92731 whole entry, looked up, the tested form may be a part) above
structure (smiles),measurement,setting,value
N#CC(Br)Br,outcome,[1],inactive
same,outcome,[2],inactive
same,outcome,[3],inactive
CCCCCCCCCCCCCN1CC(C)OC(C)C1 (centres undefined),outcome,[1],inactive
same,outcome,[4],inactive
same,outcome,[2],inactive
same,outcome,[3],inactive
same,outcome,[5],inactive
same,AC50,[6],0.0622 µM (active)
CCOc1cccc(C2(N3CCN(c4ccccc4)CC3)CCC(C)CC2)c1 (centres undefined),outcome,[1],inactive
Clc1ccc(C(c2ccc(Cl)cc2)C(Cl)Cl)cc1,outcome,[1],inactive
same,outcome,[7],inactive
same,outcome,[8],inactive
CC(C)(O)c1cnn2c(-c3ccc(F)c(-c4c(F)cccc4C#N)c3)cnc2n1,AC50,[9],31.7 µM (active)
same,outcome,[10],inactive
same,AC50,[3],95.8 µM (active)
CO[C@@H]1[C@H](OC(=O)NC(=O)CCl)CC[C@]2(CO2)[C@H]1[C@@]1(C)O[C@@H]1CC=C(C)C,outcome,[1],inactive
same,AC50,[9],10.7 µM (active)
same,AC50,[10],20.1 µM (active)
same,outcome,[2],inactive
same,outcome,[3],inactive
CCCCCCCCn1sccc1=O,outcome,[1],inactive
same,outcome,[4],inactive
same,outcome,[2],inactive
same,outcome,[3],inactive
same,AC50,[11],7.16 µM (active)
same,AC50,[12],16.6 µM (active)
Cn1cc(-c2ccccc2)c(=O)c(-c2cccc(C(F)(F)F)c2)c1,outcome,[1],inactive
same,outcome,[11],inactive
same,outcome,[13],inactive
CCNS(=O)(=O)C(F)(F)C(F)(F)C(F)(F)C(F)(F)C(F)(F)C(F)(F)C(F)(F)C(F)(F)F,outcome,[9],inactive
same,outcome,[10],inactive
same,outcome,[14],inactive
same,outcome,[7],inactive
same,outcome,[5],inactive
same,outcome,[12],inactive
Nc1ccc(Cl)cc1N,outcome,[9],inactive
same,outcome,[10],inactive
OCCCBr,outcome,[1],inactive
same,outcome,[4],inactive
same,outcome,[2],inactive
same,outcome,[3],inactive
CC(C)N(Cc1ccccc1)C(=O)C(C)(C)C,outcome,[9],inactive
same,outcome,[10],inactive
same,AC50,[3],50 µM (active)
same,AC50,[15],13.7 µM (active)
OCCOCCO,outcome,[1],inactive
same,outcome,[4],inactive
same,outcome,[2],inactive
same,outcome,[3],inactive
same,outcome,[5],inactive
[Cl-].[Cl-].[Hg+2],outcome,[1],inactive
same,outcome,[2],inactive
same,outcome,[3],inactive
same,AC50,[11],8.46 µM (active)
same,AC50,[12],5.1 µM (active)
same,AC50,[15],44.2 µM (active)
CC(C)(OOC(C)(C)c1ccccc1)c1ccccc1,AC50,[9],76.2 µM (active)
same,AC50,[10],71.1 µM (active)
same,AC50,[3],3.31 µM (active)
ClC1=C(Cl)C2(Cl)C3C(Cl)C=CC3C1(Cl)C2(Cl)Cl (centres undefined),outcome,[1],inactive
same,outcome,[4],inactive
same,outcome,[2],inactive
same,outcome,[3],inactive
O=C(Nc1ccccc1)c1ccccc1I,outcome,[1],inactive
same,outcome,[9],inactive
same,outcome,[10],inactive
same,outcome,[2],inactive
same,AC50,[15],12.8 µM (active)

# From PubChem BioAssay (EPA / NIEHS)
